Screens (PubChem)
HT1080 IDH1KD tx: qHTS for induction of synthetic lethality in tumor cells producing 2HG: qHTS for the HT-1080-IDH1KD cell line; HT-1080 IDH1 knockdown viability, ATP luminescence, 48 h; Potency, µM (titrated, usually from 46.1 µM), actives largely listed as cytotoxic; 360,000 compounds, 2% hits; AID 686971, 2013
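HT-1080-IDH1KD cells (IDH1 knocked down), 750/well in RPMI with 5% FBS, treated with compound 48 h at 37 degrees C. Viability by CellTiter-Glo luminescence, normalised to DMSO and no-cell wells; concentration-response curves classed.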
KB-3-1 cytotox: qHTS assay for MDR1-selective chemotherapeutics: Primary screen using the parental adenocarcinoma cell KB-3-1. KB-3-1 viability, CellTiter-Glo ATP luminescence, 72 h. Potency, µM (top dose mostly 46.1 µM), actives largely listed as cytotoxic. 400,000 compounds, 1.4% hits; note: nearly all actives have a fitted effect of over 60% in size
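Here the drug-naive KB-3-1 line serves as comparator for MDR sub-line selectivity; cells received compound titrations, 72 h at 37 °C, then CellTiter-Glo readout.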
HT1080NT lethal: qHTS for induction of synthetic lethality in tumor cells producing 2HG: qHTS for the HT-1080-NT fibrosarcoma cell line. HT-1080-NT fibrosarcoma viability, CellTiter-Glo ATP luminescence, 48 h. Potency, µM (doses to about 46.1 µM), actives largely listed as cytotoxic. 360,000 compounds, 1.6% hits. AID 686970, 2013;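 note: NT is the 2HG producing partner of a matched IDH1 knockdown line; nearly all actives have a fitted effect of over 55% in size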
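Luminescent CellTiter-Glo readout after 48 hours of compound exposure at 37 degrees C defined viability of HT-1080-NT cells. Activity was normalized to DMSO wells and cell-free media wells; concentration-response curves were fitted and assigned curve classes.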
SW480 rerep: A quantitative high throughput screen for small molecules that induce DNA re-replication in SW480 colon adenocarcinoma cells; Potency, µM (highest dose often 46.1 µM), hits mostly activators; AID 624297, 2012; 340,000 compounds, 1.8% hits; SW480 DNA re-replication, Hoechst DNA content imaging, 48 h; note: nearly all actives have a fitted effect of over 55% in size
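Treated cells incubate 48 hr (37 C, 5% CO2), are stained 40 min with Hoechst, and nuclear fluorescence is enumerated; a rise in nuclei with high DNA signal marks re-replication.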
KB-V1 cytotox: qHTS assay for MDR1-selective chemotherapeutics: Primary screen using the drug-selected MDR subline cells KB-V1; Potency, µM (series often up to 46.1 µM), usual class: cytotoxic; 400,000 compounds, 3.4% hits; KB-V1 MDR cells viability, CellTiter-Glo, 72 h; note: nearly all actives have a fitted effect of over 60% in size
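Cytotoxicity via CellTiter-Glo luminescence after 72 h compound exposure at 37 degrees C. Cells: drug-selected KB-V1 line, DMEM phenol-red free plus 10% FBS. Compounds tested at multiple concentrations; normalized data fitted to concentration-effect curves.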
MCF10A rereplic: A quantitative high throughput screen for small molecules that induce DNA re-replication in MCF 10a normal breast cells | AID 624296, 2012 | Potency, µM (titrated, usually from 46.1 µM), usual class: activators | MCF 10A DNA re-replication, Hoechst nuclear intensity, 48 h | 350,000 compounds, 2.9% hits; note: nearly all actives have a fitted effect of over 50% in size
Hits are given with their value; ! = not confirmed by another sample; [ ] = remark or other dose. In the library only some 7.9% were active in any assay of this set; here they are far more common. Calls come from the whole dose curve; as a rule, active = well fitted curve in the direction sought with a large enough effect; inconclusive = small, poorly fitted or top-dose-only effect, or another doubt; inactive = no such curve, though single readings can be large; an effect the other way counts as inactive or inconclusive.

For Cc1nc(NS(=O)(=O)c2ccccc2)sc1C(C)(C)C the results were HT1080 IDH1KD tx inactive, KB-3-1 cytotox inactive, HT1080NT lethal inactive, SW480 rerep inactive, KB-V1 cytotox 18µM and MCF10A rereplic inactive.
For Cc1ccccc1OCCC(=O)Nc1ccccc1C(=O)N1CCCCC1 the results were HT1080 IDH1KD tx inactive, KB-3-1 cytotox inactive, HT1080NT lethal inactive, SW480 rerep inactive, KB-V1 cytotox 8.2µM and MCF10A rereplic inactive.
Cc1cc(-c2cn3ccccc3n2)c(C)n1-c1ccccc1 was read as HT1080 IDH1KD tx inconclusive, KB-3-1 cytotox inconclusive, HT1080NT lethal inconclusive, SW480 rerep inconclusive, KB-V1 cytotox inactive and MCF10A rereplic 20.6µM.
Screening O=C(/C=C\Nc1ccc2c(c1)OCO2)c1ccc(Cl)s1 returned HT1080 IDH1KD tx inconclusive, KB-3-1 cytotox inactive, HT1080NT lethal inactive, SW480 rerep inactive, KB-V1 cytotox inactive and MCF10A rereplic inactive.
COCCCNC(=O)CN1C(=O)/C(=C/c2ccccc2C)Sc2ccccc21 was read as HT1080 IDH1KD tx inactive, KB-3-1 cytotox inactive, HT1080NT lethal inactive, SW480 rerep inactive, KB-V1 cytotox inconclusive and MCF10A rereplic inactive.
O=C1c2cc(Cl)ccc2OC2(CCNCC2)C12CC(c1ccccc1)=NO2 (configuration not stated) was read as HT1080 IDH1KD tx inactive, KB-3-1 cytotox inactive, HT1080NT lethal inactive, SW480 rerep inconclusive, KB-V1 cytotox inactive and MCF10A rereplic inactive.
Screening Cc1ccc(C(=O)O/N=C/C2=C(Cl)c3ccccc3CC2)cc1 returned HT1080 IDH1KD tx inactive, KB-3-1 cytotox inconclusive, HT1080NT lethal inactive, SW480 rerep inactive, KB-V1 cytotox inconclusive and MCF10A rereplic inactive.
CCCc1nnc(NC(=O)Cn2c(=O)oc3cc(Br)ccc32)s1 was read as HT1080 IDH1KD tx inconclusive, KB-3-1 cytotox inconclusive, HT1080NT lethal inactive, SW480 rerep inconclusive, KB-V1 cytotox inactive and MCF10A rereplic inactive.
For CC(C)(C)NC(=O)c1cccc(NC(=O)CSc2ccc(Cl)cc2)c1 the results were HT1080 IDH1KD tx inactive, KB-3-1 cytotox inconclusive, HT1080NT lethal inactive, SW480 rerep inactive, KB-V1 cytotox 14.6µM and MCF10A rereplic inactive.
OC(c1cccc(CN2CCCCC2)c1)c1ncc(-c2cccc3ccccc23)[nH]1 (configuration not stated) was read as HT1080 IDH1KD tx inconclusive, KB-3-1 cytotox inactive, HT1080NT lethal 16µM and KB-V1 cytotox inactive.
Screening S=C(Nc1ccccc1)Nc1nc2ccccc2n1CCOc1ccccc1 returned HT1080 IDH1KD tx inconclusive, KB-3-1 cytotox inactive, HT1080NT lethal inconclusive, SW480 rerep inconclusive, KB-V1 cytotox 15µM and MCF10A rereplic inconclusive.
Screening CCc1ccc2nc(N(CCCN(C)C)C(=O)c3ccc(S(=O)(=O)N(C)C4CCCCC4)cc3)sc2c1 returned HT1080 IDH1KD tx 23.1µM, KB-3-1 cytotox inconclusive, HT1080NT lethal inconclusive, SW480 rerep inconclusive, KB-V1 cytotox inactive and MCF10A rereplic 18.4µM.
`COC(=O)c1c(NC(=O)CN2C(=O)NC3(CCCCC3C)C2=O)sc2c1CCC2` (configuration not stated) gave HT1080 IDH1KD tx inconclusive, KB-3-1 cytotox 10µM, HT1080NT lethal inactive, SW480 rerep inactive, KB-V1 cytotox inactive and MCF10A rereplic inactive.
`COc1ccc(N2C(=O)CCC(C(=O)N3CCCCC3)C2c2ccc(F)cc2)cc1` (configuration not stated) gave HT1080 IDH1KD tx inactive[9.24 µM], KB-3-1 cytotox inactive, HT1080NT lethal inactive, SW480 rerep inactive, KB-V1 cytotox inactive and MCF10A rereplic inactive.
CCCCc1cc2c(c(NC(=O)CC)n1)c(=O)oc1ccccc12 was read as HT1080 IDH1KD tx inactive, KB-3-1 cytotox inactive, HT1080NT lethal inactive, SW480 rerep inactive, KB-V1 cytotox 16.4µM and MCF10A rereplic inactive.
Screening CC(C)Cn1cc(C(=O)NCCCN2CCC(C)CC2)c2c3ccccc3n(C)c2c1=O returned HT1080 IDH1KD tx inactive, KB-3-1 cytotox inactive, HT1080NT lethal inactive, SW480 rerep inactive, KB-V1 cytotox inactive and MCF10A rereplic inactive.
Screening COC(=O)c1ccccc1NC(=O)Cn1c(=O)oc2ccc(Cl)cc21 returned HT1080 IDH1KD tx inactive, KB-3-1 cytotox inactive, HT1080NT lethal inactive, SW480 rerep inactive, KB-V1 cytotox inactive and MCF10A rereplic inactive.
`COc1ccc(-c2cn[nH]c2-c2ccc(OCc3ccc([N+](=O)[O-])cc3)cc2O)cc1` gave HT1080 IDH1KD tx inactive, KB-3-1 cytotox inconclusive, HT1080NT lethal inactive, SW480 rerep inconclusive, KB-V1 cytotox 3.66µM and MCF10A rereplic 5.8µM.
`CC(C)N1C(=O)/C(=C\c2nc3ccccc3c(=O)[nH]2)c2ccccc21` gave HT1080 IDH1KD tx inconclusive, KB-3-1 cytotox 18.4µM, HT1080NT lethal inconclusive, SW480 rerep inconclusive, KB-V1 cytotox inactive and MCF10A rereplic inconclusive.
For CC(C)c1ccc(CN2CCC2(C)C(=O)Nc2ccc3c(c2)OCO3)cc1 (configuration not stated) the results were HT1080 IDH1KD tx inconclusive, KB-3-1 cytotox 16.4µM, HT1080NT lethal inconclusive and KB-V1 cytotox inconclusive.
`Cc1ccc(-c2nnc3ccc(SCC(=O)NCc4ccco4)nn23)cc1` gave HT1080 IDH1KD tx inactive, KB-3-1 cytotox inactive, HT1080NT lethal inactive[9.24 µM], SW480 rerep inactive, KB-V1 cytotox inconclusive and MCF10A rereplic inactive.
COc1ccccc1C(=O)n1nc(-c2ccccc2)nc1NCc1ccco1 was read as HT1080 IDH1KD tx inactive, KB-3-1 cytotox inactive, HT1080NT lethal inactive, SW480 rerep inactive, KB-V1 cytotox inconclusive and MCF10A rereplic inactive.
`Fc1ccc(-c2csc(-c3ccccn3)n2)cc1F` gave HT1080 IDH1KD tx inactive, KB-3-1 cytotox inactive, HT1080NT lethal inactive, SW480 rerep inactive, KB-V1 cytotox inactive and MCF10A rereplic inactive.
COCCNC(=O)COc1ncnc2scc(-c3ccc(F)cc3)c12 was read as HT1080 IDH1KD tx inactive, KB-3-1 cytotox inactive, HT1080NT lethal inactive, SW480 rerep inactive, KB-V1 cytotox inactive and MCF10A rereplic inactive.
O=Nc1c2ccc[nH]c-2c2ccc([N+](=O)[O-])cc12 was read as HT1080 IDH1KD tx inconclusive, KB-3-1 cytotox inactive, HT1080NT lethal inactive, SW480 rerep inactive, KB-V1 cytotox inactive and MCF10A rereplic inactive.
For CCc1nc2ccc(C(=O)N(C)CCCN(C)C)cn2c1N(C)Cc1cc2ccccc2s1 the results were HT1080 IDH1KD tx 16µM, KB-3-1 cytotox inactive, HT1080NT lethal 18µM and KB-V1 cytotox inactive.
